Only some compounds are listed: those with a hit (about 5.2% of all), similar ones and a draw of the others.
esBAF inh – inhibitors of esBAF chromatin remodeling in mouse ES cells | Bmi1-luciferase knock-in reporter, 24 h; 100% = twice the neutral-well signal | reporter increase, % at 12.5 µM | 350,000 compounds, 2% hits | AID 602393; in the data active = activation above about 40%;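 note: 0% = median of the plate's neutral control wells and 100% = double that signal; a rise in the Bmi1 reporter signal indicates esBAF inhibition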
SKN-1 block – C. elegans SKN-1 inhibition; C. elegans VP596 Pgst-4::GFP/RFP ratio, acrylamide-induced, 24 h; inhibition, % at 21.8 µM; 360,000 compounds, 0.49% hits;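 active = interference check ratio from 0.5 to 1.5 plus GFP to RFP signal ratio inhibition reaching or exceeding a fixed threshold, cut at about 30% in these data, passing the limit was not always enough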
SMARCA2 activ – SMARCA2 function activation, primary screen; MG213 cells, MMTV-luciferase reporter, dexamethasone, overnight; AID 652017; activation, % at 9.1 µM; 370,000 compounds, 1% hits; in the data active = activation above about 7.8%;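 note: 0% = vehicle wells and 100% = reference activator wells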
Vif imaging – inhibitors of HIV Vif; HEK293T cells, Vif self-association by quenched fluorescence, imaging, 24 h; inhibition, % at 7.49 µM; 340,000 compounds, 0.35% hits; AID 602346; in the data active = inhibition above about 50%, passing the limit was not always enough
NadD block – blocks S. aureus nicotinate mononucleotide adenylyltransferase | 360,000 compounds, 0.78% hits | purified NadD enzyme, colorimetric absorbance read-out | inhibition, % at 20 µM; in the data active = inhibition above about 26%
GRIN3A LBD mod – modulates the human NR3A ligand-binding domain. NR3A LBD differential scanning fluorimetry, Tm shift; 0% = protein alone, 100% = glycine-bound protein. Tm shift relative to glycine control, % at 25 µM. 340,000 compounds, 2.5% hits;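 active = melting temperature shift of at least 10% of the positive control shift, at one fixed dose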
* = called active by the depositor.

How did CCc1ccccc1NC(=O)CN1CCN(CC(=O)Nc2ccc3c(c2)OC2(CCCCC2)O3)CC1 do in these assays?
esBAF inh: 4.7; SKN-1 block: -8.8; SMARCA2 activ: 0.1; Vif imaging: 9.6; NadD block: -7.0; GRIN3A LBD mod: 0.3

What do the screens show for `O=C(COc1ccccc1C(=O)c1cnn(-c2ccccc2)c1)Nc1ccc2ccccc2c1`?
esBAF inh: 82.3*; SKN-1 block: -0.9; SMARCA2 activ: 5.8; Vif imaging: 7.9; NadD block: -2.6; GRIN3A LBD mod: 1.7

How did CCOC(=O)c1ccc(Oc2cn[nH]c2-c2ccc(O)cc2O)cc1 do in these assays?
esBAF inh: -2.0; SKN-1 block: 1.2; SMARCA2 activ: -5.4; Vif imaging: -7.1; NadD block: 0.4; GRIN3A LBD mod: 28.6*

Results for C[C@@H]1CN([C@H](C)CO)C(=O)Cc2cc(NC(=O)Cc3cn(C)c4ccccc34)ccc2O[C@H]1CN(C)Cc1ccc(C(=O)Nc2ccccc2N)cc1 ?
esBAF inh: -0.1

What do the screens show for `O=C(C1CC1)N1[C@H](CO)[C@H]2c3ccccc3NC[C@H]21`?
esBAF inh: -8.7

Results for Clc1ccc2c(N/N=C/c3cccc(Br)c3)ccnc2c1 ?
SKN-1 block: 2.7; SMARCA2 activ: -1.2; Vif imaging: -5.3; NadD block: 16.2; GRIN3A LBD mod: 15.3*

Results for O=C(N/N=C/c1c[nH]c2ccccc12)c1ccc(O)c(O)c1 ?
esBAF inh: -1.7; SKN-1 block: -17.7; SMARCA2 activ: -1.3; Vif imaging: -6.0; NadD block: -6.5; GRIN3A LBD mod: 28.5*

Results for O=C(N/N=C/C(Br)=C/c1ccccc1)c1cc(-c2ccco2)[nH]n1 ?
SKN-1 block: 9.4; SMARCA2 activ: 0.8; Vif imaging: 2.8; NadD block: 27.6; GRIN3A LBD mod: 22.2*

How did COC(=O)c1c2c(nc3ccccc13)CCC2 do in these assays?
esBAF inh: -5.1; SKN-1 block: 41.2*; SMARCA2 activ: -1.3; Vif imaging: 21.4; NadD block: -2.8; GRIN3A LBD mod: 0.8

How did O=C(Cc1ccc(F)cc1)Nc1nc(-c2ccc(F)c(F)c2)cs1 do in these assays?
esBAF inh: 6.8; SKN-1 block: 6.3; SMARCA2 activ: -2.6; Vif imaging: -4.0; NadD block: -4.5; GRIN3A LBD mod: -0.7

What do the screens show for `CCOC(=O)c1sc(NC(=O)CN2C(=O)C3CC=CCC3C2=O)nc1C` (stereo not given)?
esBAF inh: -1.0; SKN-1 block: 11.8; SMARCA2 activ: -0.7; Vif imaging: 4.2; NadD block: -1.5; GRIN3A LBD mod: 0.5

How did CC(=O)Nc1ccc(NC(=O)CCc2nc3sc4c(c3c(=O)[nH]2)CCCC4)cc1 do in these assays?
esBAF inh: 0.9; SKN-1 block: 6.7; SMARCA2 activ: 0.5; Vif imaging: 0.9; NadD block: 3.8; GRIN3A LBD mod: -0.9

What do the screens show for `C[C@@H]1CCCCO[C@@H](CN(C)C(=O)Cc2ccccc2)[C@@H](C)CN([C@@H](C)CO)C(=O)c2cc(NC(=O)Nc3ccc(F)cc3)ccc2O1`?
esBAF inh: -1.1

How did COc1cc(/C=N/NC(=O)c2cccc(C(=O)N/N=C/c3ccc(O)c(OC)c3)n2)ccc1O do in these assays?
esBAF inh: -7.8; SKN-1 block: 0.3; SMARCA2 activ: 1.7; Vif imaging: 4.3; NadD block: -8.7; GRIN3A LBD mod: -1.6

Results for O=C(Nc1cccc(O)c1)c1cc(-c2ccco2)on1 ?
esBAF inh: 73.4*; SKN-1 block: 17.8; SMARCA2 activ: 5.6; NadD block: -4.3; GRIN3A LBD mod: -2.4

What do the screens show for `CC(C)n1c(NCc2nc3ccccc3n2C)nc2ccccc21`?
esBAF inh: 1.3; SKN-1 block: -2.6; SMARCA2 activ: -3.0; Vif imaging: 1.7; NadD block: 1.1; GRIN3A LBD mod: -2.1

How did CCn1nnc2sc3c(c2c1=O)CCC(C)C3 (stereo not given) do in these assays?
esBAF inh: inconclusive; SKN-1 block: 36.1*; SMARCA2 activ: 0.2; Vif imaging: -0.1; NadD block: 5.0; GRIN3A LBD mod: -1.5

What do the screens show for `C[C@H](CO)N1C[C@H](C)[C@@H](CN(C)C(=O)C2CCCCC2)Oc2cc(C#CC3CC3)ccc2S1(=O)=O`?
esBAF inh: 3.8

How did C/C(=N\NC(=O)c1ccc2ccccc2c1)c1cccs1 do in these assays?
esBAF inh: 5.0; SKN-1 block: 7.8; SMARCA2 activ: 4.8; Vif imaging: 4.2; NadD block: 3.1; GRIN3A LBD mod: -2.1

Results for COc1ccccc1C(=O)COC(=O)C1(C)CC1(Cl)Cl (stereo not given) ?
esBAF inh: 60.2*; SKN-1 block: 15.1; SMARCA2 activ: 2.0; Vif imaging: 71.0*; NadD block: -3.9; GRIN3A LBD mod: 6.8

How did Cc1ccc(C(=O)Nc2ccc3ccccc3c2)cc1 do in these assays?
esBAF inh: -66.2; SKN-1 block: 17.4; SMARCA2 activ: -1.6; Vif imaging: -7.1; NadD block: -0.5; GRIN3A LBD mod: 15.6*

How did C[C@H]1CN([C@@H](C)CO)C(=O)Cc2cc(NC(=O)CCCCCC(=O)Nc3ccccc3N)ccc2O[C@H]1CN(C)Cc1ccc(C(F)(F)F)cc1 do in these assays?
esBAF inh: -14.5

What do the screens show for `O=C(NC(=S)Nc1ccccc1)c1cccs1`?
esBAF inh: 77.7*; SKN-1 block: -6.5; SMARCA2 activ: 4.6; Vif imaging: -0.2; NadD block: -5.7; GRIN3A LBD mod: 0.1

Results for [O-][n+]1c2ccccc2c2n1CCN1CCOC21c1ccc(Cl)cc1 (stereo not given) ?
esBAF inh: 60.1*; SKN-1 block: 3.1; SMARCA2 activ: 3.3; Vif imaging: 10.6; NadD block: -9.8; GRIN3A LBD mod: -1.4

How did O=C(Nc1nc(-c2ccccn2)cs1)c1ccc(Cl)s1 do in these assays?
esBAF inh: -12.8; SKN-1 block: 21.2; SMARCA2 activ: -0.9; Vif imaging: -23.4; NadD block: -0.5; GRIN3A LBD mod: 19.2*

Results for Cc1ccc(CSc2nnc(Nc3ccc(C)cc3)s2)cc1 ?
esBAF inh: -1.1; SKN-1 block: 9.5; SMARCA2 activ: -6.2; Vif imaging: -2.2; NadD block: -0.3; GRIN3A LBD mod: -3.1

How did CCOCCCNS(=O)(=O)c1ccc(NC(=O)c2ccc(OC)c([N+](=O)[O-])c2)cc1 do in these assays?
SKN-1 block: 4.5; SMARCA2 activ: 2.7; Vif imaging: 6.8; NadD block: 1.3; GRIN3A LBD mod: 16.6*

What do the screens show for `CC(=O)N(C)C[C@@H]1OCc2ccccc2-c2ccccc2C(=O)N([C@@H](C)CO)C[C@@H]1C`?
esBAF inh: -4.8

Results for C[C@H](CO)N1C[C@H](C)[C@@H](CN(C)C(=O)Nc2ccc(F)cc2)Oc2ncc(C#C[C@@H](C)O)cc2C1=O ?
esBAF inh: 0.7

What do the screens show for `O=C(Nc1cccc([N+](=O)[O-])c1)c1ccc2ccccc2c1O`?
esBAF inh: 4.5; SKN-1 block: 1.8; SMARCA2 activ: 0.1; Vif imaging: -7.3; NadD block: -7.6; GRIN3A LBD mod: 25.6*

How did Cc1ccnc(Nc2nc(-c3ccccc3)cs2)c1 do in these assays?
esBAF inh: 7.6; SKN-1 block: 7.5; SMARCA2 activ: 3.6; Vif imaging: -15.6; NadD block: 2.0; GRIN3A LBD mod: -6.8

Source: PubChem (several laboratories)
